Several values for one entry are separate records, joined by “and”; a condition that tells them apart may be missing. Identical values can stand only once. Records with an inconclusive call do not appear. The source holds several records for some structures; these can differ, active in one and inactive in another. Activity calls are given as the source filed them. The calls were made as follows, unless noted: active = hit-call score of the fitted dose curve at least 0.9, where 1 is the maximum; inactive = score below 0.9.
Experiments:
[1] = read-out: Monokine induced gamma interferon (MIG), CXCL9 (gene 4283); assay: BSK_SAg_MIG: BioMAP Diversity Plus: SAg Assay for Monokine induced gamma interferon (MIG) Biomarker Activity (AID 2283092); conditions: primary human HUVEC with PBMC; actives raise or lower the signal
Outline: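 Values reflect bidirectional fitting of ELISA-measured MIG against DMSO vehicle, taken 24 h after dosing of a co-culture of human umbilical vein endothelial cells and peripheral blood mononuclear cells.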

[2] = read-out: Interleukin-8 (IL8), CXCL8 (gene 3576); assay: BSK_SAg_IL8: BioMAP Diversity Plus: SAg Assay for Interleukin-8 (IL8) Biomarker Activity (AID 2283094); conditions: primary human HUVEC with PBMC; actives raise or lower the signal
Outline: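 In this co-culture of human umbilical vein endothelium with peripheral blood mononuclear cells, IL-8 is assayed by ELISA at 24 h. DMSO serves as baseline for bidirectional curve fitting.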

[3] = BSK_SAg_Proliferation: Cell Proliferation Assessment in the BioMAP Diversity Plus: SAg Assay (AID 2283095); conditions: primary human HUVEC with PBMC;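 also: relative cell number as total protein by SRB absorbance in sub-confluent culture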
Outline: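 Readout is SRB-stained protein (560 nm) in a primary human HUVEC and PBMC co-culture; sub-confluent cultures are read at 96 h. Activity is fitted bidirectionally using DMSO as baseline.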

[4] = BSK_SAg_SRB: Viability Assessment in the BioMAP Diversity Plus: SAg Assay (AID 2283096); conditions: primary human HUVEC with PBMC;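 also: cells read one day after compound addition; hits may be either gain or loss of signal compared with DMSO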
Outline: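 Human umbilical vein endothelial cells co-cultured with PBMC, read 24 h after compound dosing. Total protein measured by sulforhodamine B staining (0.1% SRB after 10% TCA fixation, absorbance 560 nm); bidirectional fit versus DMSO baseline.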

[5] = BSK_SAg_PBMCCytotoxicity: PBMC Cytotoxicity Assessment in the BioMAP Diversity Plus: SAg Assay (AID 2283093); conditions: primary human HUVEC with PBMC;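 also: PBMC viability measured as Alamar Blue reduction fluorescence at 546/580 nm; fitted both ways against DMSO so a hit may be loss or gain of signal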;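 as to AC50: PBMC superantigen activated with SEB plus TSST-1 one hour after compound addition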
Outline: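 HUVEC/PBMC co-culture; PBMC exposed to chemical 1 h before SEB and TSST-1 activation (20 ng/mL each), incubated 90 h, then Alamar Blue 6 h, fluorescence 546/580 nm. Bidirectional fit versus DMSO baseline.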

[6] = target: human Caspase 5 (CASP5), CASP5 (gene 838) (UniProt P51878); assay: NVS_ENZ_hCASP5: NovaScreen (NVS) Enzymatic Assay for human Caspase 5 (CASP5) (AID 2283137; active = hit-call score of the fitted dose curve at least 0.9, where 1 is the maximum)
Outline: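 Cell-free protease assay with bacterially expressed CASP5 and a fluorescent substrate, measured at 2 h. Values fitted relative to DMSO as baseline, from concentration-response series topping at 50 uM.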

CDK2 (gene 1017) = CDK2 (gene 1017) (UniProt P24941); assay: NVS_ENZ_hCDK2: NovaScreen (NVS) Enzymatic Assay for human Cyclin-Cependent Kinase 2 (CDK2) (AID 2283144; active = hit-call score of the fitted dose curve at least 0.9, where 1 is the maximum)
Outline: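 Cell-free recombinant human CDK2 with fluorescent substrate, product separated by electrophoretic mobility shift; 1 hr read. Primary screen at 25 uM in duplicate, actives retested in concentration-response up to 50 uM; loss of signal versus DMSO.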

[7] = target: Cytochrome P450 3A4 (Homo sapiens) (UniProt P08684); assay: NVS_ADME_hCYP3A4: NovaScreen (NVS) CYP450-related Enzyme Activity (ADME) Assay for human CYP3A4 (AID 2283110; active = hit-call score of the fitted dose curve at least 0.9, where 1 is the maximum)
Outline: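 Cell-free recombinant enzyme expressed in insect cells; fluorescent substrate turnover read after 0.33 h, acetonitrile as negative control. Primary screen in duplicate at 10 uM, actives then tested in concentration series.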

[8] = target: human Beta-secretase (BACE), BACE1 (gene 23621) (UniProt P56817); assay: NVS_ENZ_hBACE: NovaScreen (NVS) Enzymatic Assay for human Beta-secretase (BACE) (AID 2283140; active = hit-call score of the fitted dose curve at least 0.9, where 1 is the maximum;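 also: hits are inhibitors that reduce fluorescent substrate signal versus DMSO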)
Outline: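 Recombinant BACE1 (SF9 extract) incubated with compound and fluorescent substrate, 1 h. Plates carried positive and DMSO negative controls. Initial single dose 25 uM, duplicate; confirmation by concentration series.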

[9] = target: human CYP19A1, CYP19A1 (gene 1588) (UniProt P11511); assay: NVS_ADME_hCYP19A1: NovaScreen (NVS) CYP450-related Enzyme Activity (ADME) Assay for human CYP19A1 (AID 2283098; active = hit-call score of the fitted dose curve at least 0.9, where 1 is the maximum)
Outline: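 Recombinant enzyme in a cell-free format, read 0.5 h after dosing by fluorescence from a fluorogenic substrate. Loss of signal was fitted against acetonitrile as baseline. Primary screen in duplicate at 10 uM, actives then tested in concentration series.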

[10] = target: human CYP1A1, CYP1A1 (gene 1543) (UniProt P04798); assay: NVS_ADME_hCYP1A1: NovaScreen (NVS) CYP450-related Enzyme Activity (ADME) Assay for human CYP1A1 (AID 2283100; active = hit-call score of the fitted dose curve at least 0.9, where 1 is the maximum)
Outline: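 Inhibition of recombinant CYP1A1 turnover was assessed fluorometrically in a biochemical format 1 h after compound exposure. Testing began at 10 uM in duplicate and progressed to concentration series reaching 20 uM, with on-plate positive and negative controls.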

[11] = target: human CYP1A2, CYP1A2 (gene 1544) (UniProt P05177); assay: NVS_ADME_hCYP1A2: NovaScreen (NVS) CYP450-related Enzyme Activity (ADME) Assay for human CYP1A2 (AID 2283102; active = hit-call score of the fitted dose curve at least 0.9, where 1 is the maximum;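 also: fluorescence from turnover of a fluorogenic substrate by recombinant insect-cell CYP1A2; potency for inhibition since loss of fluorescence marks reduced CYP1A2 activity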)
Outline: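 Inhibition scored as decrease in fluorescent product versus acetonitrile negative control. Enzyme: insect-cell recombinant human CYP1A2, substrate-specific, cell-free. Reading at 0.5 h; 10 uM duplicate initial screen with positive and negative controls on every plate.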

[12] = target: human CYP2B6, CYP2B6 (gene 1555) (UniProt P20813); assay: NVS_ADME_hCYP2B6: NovaScreen (NVS) CYP450-related Enzyme Activity (ADME) Assay for human CYP2B6 (AID 2283101; active = hit-call score of the fitted dose curve at least 0.9, where 1 is the maximum)
Outline: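 Compounds were first screened in duplicate at 10 uM against recombinant enzyme, with the fluorescent product measured after 1 hour. Active compounds were retested over a concentration series. Loss of fluorescence versus acetonitrile control was scored as reduced enzyme activity.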

[13] = target: human CYP2D6, CYP2D6 (gene 1565) (UniProt P10635); assay: NVS_ADME_hCYP2D6: NovaScreen (NVS) CYP450-related Enzyme Activity (ADME) Assay for human CYP2D6 (AID 2283107; active = hit-call score of the fitted dose curve at least 0.9, where 1 is the maximum)
Outline: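 Biochemical fluorescence assay, insect-cell-derived enzyme. Read at 1 h; inhibition taken from loss of signal against acetonitrile. Screened at 10 uM in duplicate, with concentration series for actives.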

[14] = target: human CYP2C9, CYP2C9 (gene 1559) (UniProt P11712); assay: NVS_ADME_hCYP2C9: NovaScreen (NVS) CYP450-related Enzyme Activity (ADME) Assay for human CYP2C9 (AID 2283108; active = hit-call score of the fitted dose curve at least 0.9, where 1 is the maximum)
Outline: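 Recombinant human CYP2C9 expressed in SF9 cells, fluorogenic substrate, fluorescence read 0.75 h after dosing. Chemicals first run in duplicate at 10 uM, with actives followed in concentration series; loss of signal versus acetonitrile baseline.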

[15] = target: rat CYP2A2, Cyp2a2 (gene 24895) (UniProt P15149); assay: NVS_ADME_rCYP2A2: NovaScreen (NVS) CYP450-related Enzyme Activity (ADME) Assay for rat CYP2A2 (AID 2283116; active = hit-call score of the fitted dose curve at least 0.9, where 1 is the maximum)
Outline: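 Cell-free recombinant rat CYP2A2 activity with fluorogenic substrate, fluorescence read 0.2 h after dosing. Chemicals screened at 10 uM in duplicate, hits then run in concentration-response up to 20 uM; signal loss versus acetonitrile baseline.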

[16] = target: human Acid Phosphatase 1 (ACP1), ACP1 (gene 52) (UniProt P24666); assay: NVS_ENZ_hACP1: NovaScreen (NVS) Enzymatic Assay for human Acid Phosphatase 1 (ACP1) (AID 2283136; active = hit-call score of the fitted dose curve at least 0.9, where 1 is the maximum)
Outline: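 Recombinant enzyme expressed in Sf9 cells, tested cell-free; activity read by fluorescence with electrophoretic mobility shift separation of substrate and product, 1.5 h after dosing. Primary screen in duplicate at 25 uM, actives then run in concentration series; loss of signal versus DMSO.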

[17] = target: human AKT serine/threonine Kinase 2 (AKT2), AKT2 (gene 208) (UniProt P31751); assay: NVS_ENZ_hAKT2: NovaScreen (NVS) Enzymatic Assay for human AKT serine/threonine Kinase 2 (AKT2) (AID 2283141; active = hit-call score of the fitted dose curve at least 0.9, where 1 is the maximum)
Outline: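 Cell-free fluorescence/electrophoretic mobility shift readout of recombinant human AKT2 activity, 1 h after chemical dosing. Duplicate primary screen at 25 uM, then singleton concentration-response up to 50 uM; loss of signal versus DMSO baseline.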

Measured: AC50

Chain of Cytochrome P450 3A4 (Homo sapiens) (P08684 whole entry, looked up): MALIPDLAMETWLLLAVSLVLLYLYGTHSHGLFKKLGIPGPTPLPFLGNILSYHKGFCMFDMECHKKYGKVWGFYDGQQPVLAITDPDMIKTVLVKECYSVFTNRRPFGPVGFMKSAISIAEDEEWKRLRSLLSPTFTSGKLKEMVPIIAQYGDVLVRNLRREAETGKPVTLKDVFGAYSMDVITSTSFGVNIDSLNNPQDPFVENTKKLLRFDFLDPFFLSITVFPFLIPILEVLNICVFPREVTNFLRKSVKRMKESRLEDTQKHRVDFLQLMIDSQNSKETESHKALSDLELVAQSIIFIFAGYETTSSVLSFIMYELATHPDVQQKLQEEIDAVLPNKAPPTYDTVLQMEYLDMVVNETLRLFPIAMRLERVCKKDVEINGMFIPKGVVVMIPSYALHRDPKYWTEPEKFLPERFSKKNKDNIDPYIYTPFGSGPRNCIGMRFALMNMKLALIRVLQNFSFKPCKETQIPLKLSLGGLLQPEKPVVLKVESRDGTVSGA
Chain of human CYP2D6, CYP2D6 (gene 1565) (P10635 whole entry, looked up): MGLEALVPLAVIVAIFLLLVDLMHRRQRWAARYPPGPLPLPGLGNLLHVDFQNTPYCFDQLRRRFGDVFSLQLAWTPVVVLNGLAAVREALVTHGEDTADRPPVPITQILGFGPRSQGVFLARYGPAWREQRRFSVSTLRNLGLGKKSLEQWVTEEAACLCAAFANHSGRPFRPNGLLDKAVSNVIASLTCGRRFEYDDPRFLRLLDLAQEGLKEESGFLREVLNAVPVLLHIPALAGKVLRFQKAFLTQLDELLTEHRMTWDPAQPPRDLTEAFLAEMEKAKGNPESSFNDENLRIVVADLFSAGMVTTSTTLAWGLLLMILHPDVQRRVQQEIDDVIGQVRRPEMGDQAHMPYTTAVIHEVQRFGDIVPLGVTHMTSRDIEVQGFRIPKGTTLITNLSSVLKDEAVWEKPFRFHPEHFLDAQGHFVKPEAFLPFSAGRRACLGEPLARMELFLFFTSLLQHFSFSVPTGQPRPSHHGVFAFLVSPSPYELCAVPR
Chain of human Acid Phosphatase 1 (ACP1), ACP1 (gene 52) (P24666 whole entry, looked up): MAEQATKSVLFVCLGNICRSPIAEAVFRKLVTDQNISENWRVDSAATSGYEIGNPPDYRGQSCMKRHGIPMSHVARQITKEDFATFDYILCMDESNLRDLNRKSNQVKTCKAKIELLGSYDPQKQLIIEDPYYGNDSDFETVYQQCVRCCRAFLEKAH
Chain of human Caspase 5 (CASP5), CASP5 (gene 838) (P51878 whole entry, looked up): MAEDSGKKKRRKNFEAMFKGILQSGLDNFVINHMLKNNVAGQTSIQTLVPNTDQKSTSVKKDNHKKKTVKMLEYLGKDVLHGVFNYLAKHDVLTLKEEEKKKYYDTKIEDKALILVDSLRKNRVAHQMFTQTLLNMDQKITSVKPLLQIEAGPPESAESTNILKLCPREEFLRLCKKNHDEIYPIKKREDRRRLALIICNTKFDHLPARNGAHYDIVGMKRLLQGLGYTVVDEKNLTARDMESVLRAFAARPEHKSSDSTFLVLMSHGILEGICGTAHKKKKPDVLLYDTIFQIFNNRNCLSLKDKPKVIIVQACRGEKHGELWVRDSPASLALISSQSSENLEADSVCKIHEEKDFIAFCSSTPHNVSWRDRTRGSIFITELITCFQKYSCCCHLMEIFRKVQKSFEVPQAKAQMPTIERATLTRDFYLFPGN
Chain of human CYP2B6, CYP2B6 (gene 1555) (P20813 whole entry, looked up): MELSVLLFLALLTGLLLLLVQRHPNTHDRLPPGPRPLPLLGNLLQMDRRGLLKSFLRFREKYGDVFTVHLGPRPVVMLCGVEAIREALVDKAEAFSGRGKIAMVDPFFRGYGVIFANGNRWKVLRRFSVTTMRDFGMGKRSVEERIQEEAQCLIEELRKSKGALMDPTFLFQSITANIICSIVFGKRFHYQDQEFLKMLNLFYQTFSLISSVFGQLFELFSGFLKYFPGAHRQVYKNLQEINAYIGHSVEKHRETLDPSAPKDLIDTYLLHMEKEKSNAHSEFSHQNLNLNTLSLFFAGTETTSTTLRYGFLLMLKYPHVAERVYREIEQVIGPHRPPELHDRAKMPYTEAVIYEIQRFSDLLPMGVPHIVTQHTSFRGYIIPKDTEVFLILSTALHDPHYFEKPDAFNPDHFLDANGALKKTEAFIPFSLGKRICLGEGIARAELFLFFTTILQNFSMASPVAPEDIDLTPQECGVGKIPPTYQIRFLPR
Chain of human Beta-secretase (BACE), BACE1 (gene 23621) (P56817 whole entry, looked up): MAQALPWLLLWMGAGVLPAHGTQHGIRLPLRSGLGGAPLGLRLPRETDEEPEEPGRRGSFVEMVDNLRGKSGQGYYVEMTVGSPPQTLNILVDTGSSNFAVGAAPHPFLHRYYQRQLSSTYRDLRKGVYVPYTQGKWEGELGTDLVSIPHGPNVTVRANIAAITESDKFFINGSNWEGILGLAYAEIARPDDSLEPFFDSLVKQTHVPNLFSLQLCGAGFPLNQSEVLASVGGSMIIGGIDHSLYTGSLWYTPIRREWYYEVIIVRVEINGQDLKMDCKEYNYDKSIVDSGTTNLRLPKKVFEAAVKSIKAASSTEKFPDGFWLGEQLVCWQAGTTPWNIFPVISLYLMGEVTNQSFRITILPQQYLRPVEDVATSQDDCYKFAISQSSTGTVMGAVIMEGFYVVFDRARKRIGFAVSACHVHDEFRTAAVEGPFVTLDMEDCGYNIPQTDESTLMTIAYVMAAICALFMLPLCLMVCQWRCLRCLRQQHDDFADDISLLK
Chain of rat CYP2A2, Cyp2a2 (gene 24895) (P15149 whole entry, looked up): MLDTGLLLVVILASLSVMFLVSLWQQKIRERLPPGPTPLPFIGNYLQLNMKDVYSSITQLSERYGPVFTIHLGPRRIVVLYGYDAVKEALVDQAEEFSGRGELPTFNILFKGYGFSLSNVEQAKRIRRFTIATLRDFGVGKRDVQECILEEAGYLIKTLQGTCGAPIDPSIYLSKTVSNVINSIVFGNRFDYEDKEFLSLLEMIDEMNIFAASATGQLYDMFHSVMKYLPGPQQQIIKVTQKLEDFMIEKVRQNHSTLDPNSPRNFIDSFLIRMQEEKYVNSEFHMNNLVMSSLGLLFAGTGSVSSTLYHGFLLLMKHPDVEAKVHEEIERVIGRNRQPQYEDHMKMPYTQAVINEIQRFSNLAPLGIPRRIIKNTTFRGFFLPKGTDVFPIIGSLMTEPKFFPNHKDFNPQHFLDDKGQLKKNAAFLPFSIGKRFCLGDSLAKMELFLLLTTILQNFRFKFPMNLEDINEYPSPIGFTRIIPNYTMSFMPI
Chain of human CYP19A1, CYP19A1 (gene 1588) (P11511 whole entry, looked up): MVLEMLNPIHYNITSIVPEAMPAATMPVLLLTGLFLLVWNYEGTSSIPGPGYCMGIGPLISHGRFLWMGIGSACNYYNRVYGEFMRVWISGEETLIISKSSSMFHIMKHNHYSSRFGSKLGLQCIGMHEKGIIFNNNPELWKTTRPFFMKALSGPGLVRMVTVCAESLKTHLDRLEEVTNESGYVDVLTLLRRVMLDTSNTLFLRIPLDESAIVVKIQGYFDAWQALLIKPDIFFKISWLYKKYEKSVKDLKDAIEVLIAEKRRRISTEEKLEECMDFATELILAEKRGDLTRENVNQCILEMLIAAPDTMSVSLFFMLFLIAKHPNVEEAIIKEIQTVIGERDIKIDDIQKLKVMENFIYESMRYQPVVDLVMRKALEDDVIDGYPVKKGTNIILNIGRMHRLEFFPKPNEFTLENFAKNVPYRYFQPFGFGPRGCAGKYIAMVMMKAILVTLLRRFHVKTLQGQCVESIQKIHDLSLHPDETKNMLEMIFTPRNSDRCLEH
Chain of human CYP1A2, CYP1A2 (gene 1544) (P05177 whole entry, looked up): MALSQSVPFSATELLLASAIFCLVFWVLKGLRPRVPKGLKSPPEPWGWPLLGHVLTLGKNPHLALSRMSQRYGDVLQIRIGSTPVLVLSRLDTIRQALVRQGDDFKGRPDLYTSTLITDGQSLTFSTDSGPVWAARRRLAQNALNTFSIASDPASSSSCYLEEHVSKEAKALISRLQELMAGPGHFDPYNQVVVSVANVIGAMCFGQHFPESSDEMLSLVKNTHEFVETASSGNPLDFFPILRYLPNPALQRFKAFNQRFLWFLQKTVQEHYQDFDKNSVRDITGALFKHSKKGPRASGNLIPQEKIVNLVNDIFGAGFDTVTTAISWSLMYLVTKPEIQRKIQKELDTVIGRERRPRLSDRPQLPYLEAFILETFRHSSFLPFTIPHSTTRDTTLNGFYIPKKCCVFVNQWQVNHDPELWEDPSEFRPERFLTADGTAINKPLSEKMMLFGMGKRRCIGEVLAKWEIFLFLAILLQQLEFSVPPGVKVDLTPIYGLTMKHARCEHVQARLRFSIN
Chain of human AKT serine/threonine Kinase 2 (AKT2), AKT2 (gene 208) (P31751 whole entry, looked up): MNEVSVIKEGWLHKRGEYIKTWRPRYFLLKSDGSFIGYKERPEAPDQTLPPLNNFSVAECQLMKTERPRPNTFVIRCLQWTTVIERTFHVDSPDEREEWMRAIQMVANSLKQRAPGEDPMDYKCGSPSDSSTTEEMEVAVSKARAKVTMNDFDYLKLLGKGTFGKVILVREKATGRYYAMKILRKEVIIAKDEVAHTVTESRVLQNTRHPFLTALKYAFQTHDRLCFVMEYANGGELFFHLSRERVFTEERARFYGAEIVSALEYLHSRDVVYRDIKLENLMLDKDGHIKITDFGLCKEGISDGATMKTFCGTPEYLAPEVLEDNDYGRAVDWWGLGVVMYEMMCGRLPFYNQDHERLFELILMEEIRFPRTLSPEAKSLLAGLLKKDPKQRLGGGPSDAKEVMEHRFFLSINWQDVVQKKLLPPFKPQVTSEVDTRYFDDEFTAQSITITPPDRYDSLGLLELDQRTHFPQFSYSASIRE

CCCCC=O
inactive: [1] | [2] | [3] | [4]

O=C(O)CCC(F)(F)C(F)(F)C(F)(F)C(F)(F)C(F)(F)F
inactive: [1] | [5] | [2] | [3] | [4]

CC[N+](CC)(CC)Cc1ccccc1
inactive: [1] | [2] | [3] | [4]

COC1=CC(=O)C[C@@H](C)[C@]12Oc1c(Cl)c(OC)cc(OC)c1C2=O
inactive: [1] | [5] | [2] | [3] | [4]

C[C@]12CC[C@@H]3c4ccc(O)cc4CC[C@H]3[C@@H]1C[C@@H](O)[C@@H]2O
inactive: [1] | [2] | [3] | [4]

COCN(COC)c1nc(N(COC)COC)nc(N(COC)COC)n1
inactive: [1] | [5] | [2] | [3] | [4]

CCCCCCCCCCCC
active: [3] 36.6 µM
inactive: [1] | [5] | [2] | [3] | [4]

O=P(O)(O)CCC(F)(F)C(F)(F)C(F)(F)C(F)(F)C(F)(F)C(F)(F)C(F)(F)C(F)(F)F
active: [4] 25.1 µM and 38.3 µM
inactive: [1] | [2] | [3]

O=C1OC2(c3ccccc31)c1cc(I)c(O)c(I)c1Oc1c2cc(I)c(O)c1I
inactive: [1] | [5] | [2] | [3] | [4]

O=C(c1ccccc1)c1ccccc1
inactive: [1] | [2] | [3] | [4]

N=C(N)c1ccc(OCCCCCOc2ccc(C(=N)N)cc2)cc1
inactive: [1] | [5] | [4]
active: [2] 6.91 µM | [3] 13.6 µM

Cc1[nH]nc2c1N=C(c1ccccc1Cl)c1cc([N+](=O)[O-])ccc1N2
active: [1] 8.28 µM | [2] 0.893 µM | [3] 1.94 µM | [4] 2.15 µM | CDK2 (gene 1017) 0.0067 µM
inactive: [5] | [6]

C=COC(=O)C(C)(C)CCCCCC
active: [3] 30.7 µM | [4] 36.1 µM
inactive: [1] | [2]

COc1cc(OC)nc(NC(=O)NS(=O)(=O)Nc2ccccc2C(=O)N(C)C)n1
inactive: [1] | [5] | [2] | [3] | [4]

CCCCC(CC)C(=O)OCCOCCOCCOCCOC(=O)C(CC)CCCC (stereo not drawn)
inactive: [1] | [5] | [2] | [3] | [4] | [7]

Oc1cc2ccccc2cc1O
inactive: [1] | [2] | [3] | [4]

Oc1c(Cl)cc(Cl)cc1Sc1cc(Cl)cc(Cl)c1O
active: [1] 12.4 µM and 12 µM | [2] 4.54 µM and 5.28 µM | [3] 5.29 µM and 5.92 µM | [4] 23.8 µM and 17.2 µM

OCC(CO)(CBr)CBr
inactive: [1] | [2] | [3] | [4]

C=CC(=C)CC/C=C(\C)CCC=C(C)C
inactive: [1] | [2] | [3] | [4]

CCCCc1oc2ccccc2c1C(=O)c1cc(I)c(OCCN(CC)CC)c(I)c1
active: [1] 22.9 µM | [5] 8.86 µM | [2] 15.1 µM | [3] 4.1 µM | [4] 13.4 µM | [8] 3.91 µM

Clc1ccc(Nc2nnc(Cc3ccncc3)c3ccccc23)cc1
inactive: [1] | [2] | [3] | [4]

O=C(O)C(F)(F)OC(F)(F)C(F)(F)OC(F)(F)C(F)(F)OC(F)(F)C(F)(F)C(F)(F)C(F)(F)F
active: [1] 49.2 µM and 53.4 µM | [5] 44.5 µM and 45.8 µM | [2] 30 µM and 24.7 µM | [3] 49.6 µM and 47.7 µM | [4] 51.5 µM and 53.1 µM

CCCCCCc1ccc(N)cc1
inactive: [9]

CCCCCC(C)OC(=O)COc1ccc(Cl)c2cccnc12 (stereo not drawn)
active: [11] 0.751 µM
inactive: [10]

CN(Cc1cnc2nc(N)nc(N)c2n1)c1ccc(C(=O)N[C@@H](CCC(=O)O)C(=O)O)cc1
inactive: [12]

c1cc[nH]c1
inactive: [13]

CCCCCCCCCCCCCCCCCC[N+](C)(C)Cc1ccccc1
active: [13] 0.425 µM

CC1=NN(c2ccccc2)C(=O)C1
active: [14] 3.06 µM

CC(C)C=O
active: [7] 5 µM

NC(=NCCCCCCN=C(N)/N=C(\N)Nc1ccc(Cl)cc1)/N=C(\N)Nc1ccc(Cl)cc1
active: [15] 2.84 µM

CCCCC(CC)C(=O)O (stereo not drawn)
inactive: [16]

CCCCCCCCCCCCOS(=O)(=O)O
inactive: [16] | CDK2 (gene 1017)
active: [6] 25 µM | [17] 32.9 µM
